The list is not random: actives were taken first. Their share in the collection is about 2.5%.
Cruzain inh noDet: qHTS Assay for Promiscuous and Specific Inhibitors of Cruzain (without detergent); Cruzipain (Trypanosoma cruzi), P25779; purified cruzain, Z-FR-AMC fluorescence, no detergent; Potency, µM, for the others: max response, negative = inhibition, hits mostly inhibitors; actives 2.3% (n = 200,000);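 further: plate controls were enzyme without inhibitor for no effect and buffer without enzyme for full effect; nearly all actives have a fitted effect of over 40% in size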
Target sequence (P25779 123-467 limits assumed): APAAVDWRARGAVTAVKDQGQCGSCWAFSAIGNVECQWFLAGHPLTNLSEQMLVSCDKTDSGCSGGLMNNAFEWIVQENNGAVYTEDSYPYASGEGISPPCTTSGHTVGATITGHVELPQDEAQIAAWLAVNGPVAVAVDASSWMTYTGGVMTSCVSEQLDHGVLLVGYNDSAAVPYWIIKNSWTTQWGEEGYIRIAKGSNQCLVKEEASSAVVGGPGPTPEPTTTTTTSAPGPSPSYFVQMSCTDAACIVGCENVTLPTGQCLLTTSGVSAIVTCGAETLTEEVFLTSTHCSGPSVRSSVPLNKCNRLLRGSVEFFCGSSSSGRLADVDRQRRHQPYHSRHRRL
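Purified cruzain at 1.5 nM, pre-incubated 15 min with compound at room temperature in 100 mM sodium acetate pH 5.5, 5 mM DTT, 0.00005% Triton X-100. Reaction started with 2 uM Z-FR-AMC; AMC fluorescence increase over 60 s gives rate.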
Cruzain inh Det: qHTS Assay for Promiscuous and Specific Inhibitors of Cruzain (with detergent); Potency, µM, without a hit: max response, negative = inhibition, most hits filed as inhibitors; AID 1478, 2009; purified cruzain, Z-FR-AMC fluorescence, 0.01% Triton; actives 0.43% (n = 200,000); Cruzipain (Trypanosoma cruzi), P25779;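 further: plate controls were neutral wells for no effect and buffer without enzyme for full effect; nearly all actives have a fitted effect of over 40% in size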
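Steps: dispense cruzain (1.5 nM final) in acetate buffer pH 5.5 with DTT and 0.01% Triton X-100; pin-transfer compounds; incubate 15 min RT; add Z-FR-AMC (2 uM final); read fluorescence every 30 s, using the 60 s intensity change.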
An asterisk follows results filed as active; u = inconclusive. The call rests on the fitted dose curve; in most records, active means well fitted curve in the direction sought with a large enough effect; inconclusive means small, poorly fitted or top-dose-only effect, or another doubt; inactive means no such curve, though single readings can be large; an effect the other way counts as inactive or inconclusive. Potency means the concentration at half of the fitted maximal effect.

SMILES	Cruzain inh noDet	Cruzain inh Det
COc1c(C)cc(NS(=O)(=O)c2ccc3c(c2)OCCO3)cc1C	-8%	-6%
COc1cc(C(=O)Nc2ccc3oc(-c4ccc(C)c(Br)c4)nc3c2)cc(OC)c1OC	-1%	2%
Cc1cc(C(=O)CSc2nncs2)c(C)n1-c1ccc2c(c1)OCO2	u	-7%
FC(F)(F)c1ccc(Cl)cc1	-6%	-7%
O=C(Nc1ccc(Cl)cc1F)c1cc(S(=O)(=O)NC2CCCCCC2)ccc1F	7%	-6%
CCc1ccc(N2C(=O)CSC23C(=O)N(Cc2cccc(F)c2)c2ccccc23)cc1 (centres undefined)	-4%	0%
CC(C)OCCCN1C(=O)c2[nH]nc(-c3ccccc3O)c2C1c1cccc(OCc2ccccc2)c1 (centres undefined)	-12%	-9%
Cc1ccc(NC(=O)c2c(NC(=O)c3ccc(F)cc3)sc3c2CCCC3)cc1C	0%	-2%
Cc1ccc(Cn2c(=O)c3ccccc3n3c(-c4cccc(O)c4)nnc23)cc1	8%	-2%
COc1ccc2cc(C(=O)NCc3ccc4c(c3)CCN4C(=O)c3ccccc3)[nH]c2c1	u	-1%
c1csc(Cc2nn3c(-c4n[nH]c5c4CCC5)nnc3s2)c1	u	-4%
FC(F)(F)c1ccccc1-c1cc(NCc2cccnc2)ncn1	19%	2%
Cc1cc(C(=O)COC(=O)Cc2n[nH]c(=O)c3ccccc23)c(C)n1-c1ccc2c(c1)OCCO2	16µM*	-4%
O=C(Nc1ccc(F)cc1F)c1ccc(COc2c(F)c(F)cc(F)c2F)o1	2%	-10%
COC(=O)c1cc(=O)n(CCc2ccc(OC)cc2)c(=Nc2ccc(F)c(Cl)c2)s1	-20%	0%
O=C(/C=C/Nc1ccc([N+](=O)[O-])cc1)c1ccc(Br)cc1	20µM*	-2%
Cc1ccc2[nH]c(=O)c(CN(Cc3cccs3)Cc3nnnn3CC3CCCO3)cc2c1 (centres undefined)	u	1%
Cc1ccc(NC(=O)c2nnn(CC(=O)Nc3ccccc3)c2N)cc1C	u	6%
Oc1csc(Cc2nc(-c3ccc(-c4ccccc4)cc3)cs2)n1	10µM*	3%
CN(C)CCC(C#N)(c1ccccc1)c1ccccc1	0%	8%
Nc1ncnc2c1ncn2C[C@@H](O)C(=O)O	9%	4%
Nc1[nH]c(=O)nc2c1ncn2[C@H]1O[C@@H](CO)[C@@H](O)[C@@H]1O	4%	5%
CCOC(=O)CSc1nc2ccc(NC(=O)c3ccc(F)cc3)cc2s1	-14%	-3%
CCc1cccc(C)c1NC(=O)C1=C(C)C(=O)OC12CCC(C)CC2 (centres undefined)	-3%	0%
CC(C)c1ccc(NC(=O)Nc2cc3sccc3n2C)cc1	7.9µM*	-9%
SMILES	Cruzain inh noDet	Cruzain inh Det
Cc1c(C(=O)NCc2ccc3c(c2)OCO3)oc2ccc(S(=O)(=O)N3CCCCC3)cc12	u	3%
CC1=CC(C)(C)n2c(O)c(C3=NC(=S)NC3=O)c3cc(OC(=O)c4cccc5ccccc45)cc1c32	3.2µM*	1%
O=C(Nc1ccccc1)C1CCN(S(=O)(=O)c2ccc3[nH]c4c(c3c2)CCCCC4)CC1	16µM*	-2%
O=C(c1cc(C(F)(F)F)cc(C(F)(F)F)c1)N1CCC2(CCN(Cc3ccncc3)CC2)CC1	10%	6%
Cc1ccccc1OCCn1nc(C(=O)O)c2ccccc2c1=O	16%	-5%
Cc1cccc(NC(=S)N/N=C/c2ccc(Cl)c([N+](=O)[O-])c2)c1	32µM*	-3%
CC(C)(C)c1ccc(C(=O)Nc2ccc(-c3nc4ccccc4o3)c(O)c2)cc1	-1%	-1%
O=C(Oc1ccc(S(=O)(=O)F)cc1F)c1ccccc1Cl	8%	0%
C=CCc1ccccc1OCCSc1nc(-c2ccc(C(C)(C)C)cc2)nc2cc(=O)[nH]n12	4µM*	-3%
CC1CCN(c2ccc(/C=N\Nc3nncn3N)cc2[N+](=O)[O-])CC1	25µM*	-9%
CCN(Cc1ccccc1)C(=O)CN1C(=O)COc2ccc(S(=O)(=O)N(CC)CC)cc21	17%	-1%
COc1ccc(C2/C=C\CN(CC(C)C)CC(=O)N2Cc2cccc(F)c2)cc1 (centres undefined)	-3%	2%
COc1ccc(-c2nc(SCC(=O)NC(C)CCc3ccccc3)n[nH]2)cc1 (centres undefined)	-8%	-3%
CN(C)S(=O)(=O)c1cccc(-c2nn(-c3ccccc3)cc2/C=C2\SC(=S)NC2=O)c1	16%	-13%
CC1=C(SCCC#N)S/C(=C2\SC(C)=C(SCCC#N)S2)S1	25µM*	-13%
O=C(CSc1nc2ccccc2c(=O)n1-c1ccc(Cl)cc1)N/N=C/C=C/c1ccccc1[N+](=O)[O-]	10µM*	-3%
COc1ccc(OC)c(CCNC(=O)c2cnn(-c3ccccc3Cl)c2C2CCN(C(=O)OC(C)(C)C)CC2)c1	u	-8%
Cc1ccc(-c2nnn(CC(=O)N(Cc3cccs3)C(C(=O)NC3CCCC3)c3ccco3)n2)o1 (centres undefined)	4%	7%
c1ccc(-n2cnnc2SCc2nc3ccccc3s2)cc1	10µM*	-5%
CN(C)Cc1ccccc1-c1cc(NCc2cccs2)ncn1	0%	1%
CCOc1ccc(S(=O)(=O)c2cn(Cc3cc(C)ccc3C)c3ccc(OCC)cc3c2=O)cc1	16µM*	-4%
COc1ccc(-n2c(C)cc(C(=O)COC(=O)Cc3n[nH]c(=O)c4ccccc34)c2C)cc1	u	-6%
CCN(CCCNC(=O)c1cc(Nc2ccc(OC)cc2OC)nc2ccccc12)c1cccc(C)c1	u	-5%
O=C(COC(=O)c1ccc(Sc2ccccc2)c([N+](=O)[O-])c1)NC1CCCc2ccccc21 (centres undefined)	13µM*	2%
Oc1cccc(Nc2nc(NCC3CCCO3)c3ccccc3n2)c1 (centres undefined)	13µM*	18µM*
SMILES	Cruzain inh noDet	Cruzain inh Det
O=C(Nc1ccc(Cl)c(Cl)c1)Nc1nnc(CSc2ccccc2)s1	10µM*	-1%
N#C/C(=C\c1c[nH]c2ccccc12)C(=O)Nc1ncc(Cc2ccc(Cl)cc2Cl)s1	7.9µM*	-1%
CCc1ccc(CCC(=O)Nc2sc3c(c2C#N)CCCC3)o1	25µM*	-1%
CCCCNc1ccc(-c2nc(-c3ccco3)no2)cc1[N+](=O)[O-]	u	-15%
Cc1cc(C)c2oc(-c3ccc(NC(=O)c4cc(Br)ccc4Cl)cc3)nc2c1	2.5µM*	-1%
Cc1ccc(-n2c(O)c(C=Nc3ccc4c(c3)OCO4)c3ccccc3c2=O)cc1C	10µM*	-1%
Cc1ccc(C)c(CN2C(=O)CSc3ccc(C(=O)NCCc4ccc(Cl)cc4)cc32)c1	5%	-1%
CCOc1cccc(C2c3c(-c4cc(C)ccc4O)n[nH]c3C(=O)N2Cc2ccco2)c1 (centres undefined)	u	-17%
COc1ccc(CNC(=O)CN2C(=O)COc3ccccc32)c(OC)c1	7%	0%
Cc1nc(NC(=O)COC(=O)CCS(=O)(=O)c2ccccc2Cl)c(Cl)cc1Cl	-26%	22µM*
COC(=O)c1c(NC(=O)CSc2nc3ccccc3c(=O)n2-c2ccccc2)sc(C)c1C	13µM*	-3%
Cc1ccc(NC(=O)CSc2ccc(-c3cccs3)nn2)cc1Cl	9%	-2%
Cc1cc2ccccc2n1CCNC(=O)C1CCCCC1	0%	-4%
COc1ccc(C2CC(c3ccccc3OC(C)=O)=NN2C(=O)/C=C/c2ccccc2)cc1 (centres undefined)	-20%	-6%

Screening results (PubChem)
